Each structure is given as a SMILES string. About 1,100 (1.7%) of roughly 63,000 compounds were called active. Many of the other results were omitted from the sample, so actives are more common in it than they were. Entries with a potency or affinity are not part of this list. Values without a mark were called inactive.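 How the source made its calls: active means compounds whose percent cytotoxicity in the single-dose primary screen, scaled between solvent and toxic-drug controls, exceeds 50; inactive means the rest.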

The nature of this assay: viability loss of HPDE-C7K cells – cell-based, fluorescence, HTS, primary screen (AID 431).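 Further: 0% = DMSO solvent wells and 100% = doxorubicin-treated wells.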 Conditions: HPDE-C7K KRASV12 cells, Alamar Blue viability, 48 h; at 10 µM; active compounds read high.
Regarding `CCOc1ccc(NC(=O)c2cccc(-n3cnnn3)c2)cc1`, the cytotoxicity is -18%.
The same measure for `COc1ccc(C(=O)c2ccc(OC)c(OC)c2)cc1OC`: -8.4%; for `NS(=O)(=O)c1ccc(NC=C2C(=O)OC3(CCCCC3)OC2=O)cc1`: 8.5%.
Turning to `CC1Cc2cc(C3(O)C(=O)c4ccccc4C3=O)ccc2N1` (stereo unspecified), the cytotoxicity is -0.9%.
Consider `CCn1c(CNc2nc(-c3ccccc3)cs2)nnc1SCC(=O)NCc1ccco1`, for which the cytotoxicity is -32.7%.
Take `COc1cccc(-c2nnc3n2N=C(c2cccc(Br)c2)CS3)c1`: the cytotoxicity was -14.8%.
With `CCCn1c(SCC(=O)NC(C)(C)C)nnc1C(C)C`, the cytotoxicity was -5.9%.
For `COc1cc2c(cc1NC(=O)CN1C(=O)NC3(CCc4ccccc43)C1=O)oc1ccccc12` (stereo unspecified), the cytotoxicity is 55% (active).
The same measure for `CCOc1ccc2[nH]c(=O)c(CN(CCOC)C(=O)N3CCOCC3)cc2c1`: 5.7%.
Turning to `Cn1c(SCC(=O)N2CCN(c3ccccc3)CC2)nnc1-c1cc2ccccc2o1`, the cytotoxicity is 10.4%.
`CC(=O)N1CCN(c2nc(CC(C)C)c3c(c2C#N)CCC3)CC1`: the cytotoxicity was 2%.
Next, `Cc1cc(N2C(=O)C(O)=C(C(=O)c3ccco3)C2c2cccnc2)no1` (stereo unspecified): -10.4%; `COc1cccc(C2/C(=C(\O)c3c(C)nc4c(C)cccn34)C(=O)C(=O)N2CCCN(C)C)c1OC` (stereo unspecified): -1.4%.
The same measure for `COC(=O)c1ccc(C(=O)OC)c(NC(=O)CSc2nc(-c3ccco3)cc(C(F)(F)F)n2)c1`: -21.1%.
Next, `Cc1ccc2c(c1)c(C)c(C)n2CC(O)Cn1nc(C)cc1C` (stereo unspecified): -6.3%; `Cn1c(NCC(O)c2ccccc2)nc2c1c(=O)n(Cc1ccc(Cl)c(Cl)c1)c(=O)n2C` (stereo unspecified): 64.7% (active).
With `COc1ccc(-c2nnc(SCCc3ccccc3)n2N)cc1`, the cytotoxicity was 4.3%.
Consider `CNc1cc(C)nc(-n2nc(C)cc2C)n1`, for which the cytotoxicity is -14.9%.
`CC1CC(=O)N(CC(=O)N2CCCC2)c2ccccc2S1` (stereo unspecified): the cytotoxicity is -21%.
Regarding `O=C(CN1CCN(S(=O)(=O)c2ccc(F)cc2)CC1)Nc1ccc2c(c1)OCO2`, the cytotoxicity is 0.6%.
As to `COC(=O)C1=C(C)OC(N)=C(C#N)C1C1CCCCC1` (stereo unspecified), the cytotoxicity was -11.1%.
The same measure for `Cc1ccc(SCc2cc(=O)[nH]c(N3CCN(Cc4ccc5c(c4)OCO5)CC3)n2)cc1`: 0.2%; for `Cc1csc(NC(=O)c2sc3nc(-c4cccs4)ccc3c2N)n1`: 72.2% (active); for `N#Cc1c(NC(=O)CSc2nnnn2C2CCCCC2)sc2c1CCCC2`: -26.1%.
The same measure for `Cn1c(=O)c2c(SCc3cccnc3)nc(C3CC3)nc2n(C)c1=O`: -15.9%.
As to `N#Cc1c(-c2ccco2)nc(SCC(=O)Nc2cccc(Cl)c2)[nH]c1=O`, the cytotoxicity is 17.5%.
The same measure for `Cc1ccc(CNC(=O)C2CCN(S(=O)(=O)c3cccs3)CC2)o1`: -10.5%; for `O=C(c1cc(-c2cccs2)on1)N1CCN(c2ccccc2)CC1`: 50.8% (active).
The same measure for `CCC(C)[C@H](NC(=O)NCc1cccs1)C(=O)OC` (stereo partly specified): 7.9%; for `C1CCN(c2nc(N3CCCCC3)nc(N3CCNCC3)n2)CC1`: 11.6%; for `COc1ccc(-c2oc3ncnc(NCCN4CCOCC4)c3c2-c2ccc(OC)cc2)cc1`: 4%.
Next, `O=C(CN1CCN(c2ccccn2)CC1)N1c2ccccc2Sc2ccc(C(F)(F)F)cc21`: 17%; `C=CCc1ccccc1OCC(O)CN1CCN(c2ccccc2OC)CC1` (stereo unspecified): 6.9%.
`Oc1ccccc1C1Nc2cccc3cccc(c23)N1`: the cytotoxicity is -2.4%.
The same measure for `COC(=O)c1coc(-c2ccc(C)cc2)c1C(=O)OC`: -19.4%.
Regarding `CC1CCCCN1S(=O)(=O)c1ccc2c(c1)oc(=O)n2CC(=O)O` (stereo unspecified), the cytotoxicity was -0.1%.
On to `FC(F)(F)c1cc(-c2ccco2)nc(NCc2ccco2)n1`, for which the cytotoxicity is -0.2%.
Regarding `Cc1cccc(-n2nnc(C(=O)Nc3ccc(F)cc3)c2N)c1`, the cytotoxicity is 4.2%.
In the case of `O=C(CN(C1CCCCC1)S(=O)(=O)c1ccc(F)cc1)NC1CC1`, the cytotoxicity was -2.7%.
The same measure for `COc1cccc(NC(=O)N2CCC(C(=O)Nc3ccc(C)cc3C)CC2)c1`: -5.2%; for `Cc1cccc(C)c1OCC(=O)Nc1cccc(NC(=O)c2ccco2)c1`: 2.8%.
Take `Cn1c(=O)c2c(nc(NCCCN3CCOCC3)n2Cc2ccc(Cl)c(Cl)c2)n(C)c1=O`: the cytotoxicity is -1.2%.
Take `CN(C)c1ccc(-c2nn3c(-c4ccccc4Cl)nnc3s2)cc1`: the cytotoxicity is 57.1% (active).
On to `CCOC(=O)c1ccc(Oc2cc(C)nc(SC)n2)cc1`, for which the cytotoxicity was 55.4% (active).
As to `CNC(=O)c1cc(S(=O)(=O)N(C)C)ccc1Cl`, the cytotoxicity was 2.1%.
Next, `CS(=O)(=O)N(CC(=O)NCc1ccc2c(c1)OCO2)Cc1ccc(Cl)cc1`: -14.6%; `CCOC(=O)c1ccc(N2C(=O)C(C)=C(C)C2=O)cc1`: 35.6%.
With `COc1ccc(OC)c(NC(=O)CSc2nnc(CNC(=O)COc3ccc(Cl)cc3)o2)c1`, the cytotoxicity is -3%.
The same measure for `COc1cc2c(O)c3c(c(-c4ccc5c(c4)OCO5)c2cc1OC)C(=O)OC3`: 99.9% (active).
With `N#CC1=C(N)n2c(s/c(=C\c3ccco3)c2=O)=C(C#N)C1c1ccco1` (stereo unspecified), the cytotoxicity was 5.8%.
The same measure for `CCn1c(SCC(=O)Nc2nc3ccccc3s2)nnc1-c1ccc(OC)cc1`: 78.6% (active).
`Cc1cc(N2CCN(C(=O)c3ccco3)CC2)n2nc(C)c(-c3ccccc3)c2n1`: the cytotoxicity is 13.2%.
Next, `COc1ccc(C(=O)N2CCCC(c3nc(-c4cccs4)no3)C2)cc1` (stereo unspecified): 3%.
Next, `O=C(CN1CCOCC1)NCc1ccccc1`: -11.4%.
The same measure for `CCOC(=O)Cc1cc(=O)[nH]c(Nc2nc3ccccc3o2)n1`: -12.3%.
As to `COc1cc(C2C(C(C)=O)=C(C)Nc3ncnn32)ccc1O` (stereo unspecified), the cytotoxicity was 2.2%.
Next, `COc1ccc(NC(=O)C(c2ccccc2)N(C)C(=O)c2cnccn2)cc1` (stereo unspecified): -2.6%.
On to `CN(c1ccc(O)cc1)c1nc(-c2ccccc2)cs1`, for which the cytotoxicity was 4.5%.
The same measure for `COc1cc(C2C(C#N)=C(C)NC3=C2C(=O)CC(C)(C)C3)ccc1O` (stereo unspecified): -10.6%; for `CCOC(=O)C1CCN(Cc2ccccc2C(F)(F)F)CC1`: -13.3%.
On to `CCNc1nc(Oc2ccc(=O)n(-c3ccccc3)n2)nc(N2CCOCC2)n1`, for which the cytotoxicity was 4.3%.
Next, `COc1cccc(NS(=O)(=O)c2ccc3[nH]cc(C(=O)NCCN4CCOCC4)c(=O)c3c2)c1`: -12.6%.
Next, `N#Cc1nc(-c2ccc(F)cc2)oc1NCc1ccccc1`: -1.5%; `O=C(Nc1ccccc1-c1nc2ccccc2o1)c1ccc2c(c1)OCCO2`: 79% (active); `CCOC(=O)C1=C(CSc2nc3c(cc2C#N)CCC3)OC(N)=C(C#N)C1c1ccccc1` (stereo unspecified): 108% (active).
The same measure for `Cc1cc(C)nc(NS(=O)(=O)c2ccccc2)n1`: 16.4%; for `CCOc1cccc(-c2nnc3sc(COc4ccc(Cl)cc4)nn23)c1`: 24.5%; for `COc1cc([C@@H]2c3cc4c(cc3[C@H](O)[C@H]3COC(=O)[C@H]23)OCO4)cc(OC)c1OC`: 70% (active).
In the case of `CCOC(=O)c1c(N)sc(C(=O)N2CCOCC2)c1C`, the cytotoxicity was -10.1%.
Next, `CC1(C)CC(=O)C2=C(C1)NC(SCC(=O)Nc1ccccc1)=C(C#N)C21CCCCC1`: -9.5%; `CC(C)(C)C(=O)Cn1c(NCCCO)nc2ccccc21`: -18.5%; `CN1CCN(c2nc(-c3ccccc3)c3cc(Cl)ccc3n2)CC1`: 29.7%.
Regarding `COc1ccccc1CNC(=O)c1ccc(CNc2c(N3CCCC3)c(=O)c2=O)cc1`, the cytotoxicity was 4.2%.
The same measure for `CO[C@H]1C[C@@H]2CC[C@@H](C)[C@@](O)(O2)C(=O)C(=O)N2CCCC[C@H]2C(=O)O[C@H]([C@H](C)C[C@@H]2CC[C@@H](O)[C@H](OC)C2)CC(=O)[C@H](C)C=C(C)[C@@H](O)[C@@H](OC)C(=O)[C@H](C)C[C@H](C)C=CC=CC=C1C`: 91% (active); for `CC1(N2CCCCC2)CC2(O)C(=[N+]1[O-])CCC/C2=N\O` (stereo unspecified): 15.9%; for `C=CCn1c(SCC(=O)Nc2ccc(N(C)C)cc2)nnc1-c1cccc(C)c1`: 33%.
Next, `O=C(c1ccco1)N1CCN(c2ncnc3c2[nH]c2ccccc23)CC1`: 21.1%; `CC(=NCc1ccccc1)C1=C(O)COC1=O`: -6%; `CC[C@@H](C)[C@H](NC(=O)C1CCN(C(=O)[C@@H](NS(=O)(=O)c2ccc(C)cc2)C(C)C)CC1)C(=O)O`: -19.2%.
Turning to `COc1ccc(OC)c(S(=O)(=O)N(C)CC(=O)N2CCN(c3cccc(Cl)c3)CC2)c1`, the cytotoxicity is -14.2%.
For `CC(C)c1ccc(OC(=O)NCCO)cc1`, the cytotoxicity was -6.6%.
Next, `Cc1cc(C)c2c(=O)n(CC(=O)NCCCN3CCOCC3)sc2n1`: 20.5%.
The same measure for `Cc1c(-c2ccccc2)c(P(=O)(N2CCOCC2)N2CCOCC2)c2ccccn12`: -4.4%.
Turning to `COc1ccc(C2C(C(C)=O)=C(C)Nc3ncnn32)cc1OC` (stereo unspecified), the cytotoxicity is -18.7%.
As for `CC(C)(C)OC(=O)N1CCC[C@@H]1C(=O)N1CCC(C(=O)O)CC1`, the cytotoxicity was 8.3%.
The same measure for `CC1CCCC(C)N1C(=O)Cn1c(=O)sc2ccccc21` (stereo unspecified): 0.8%; for `CCOc1ccccc1NC(=O)Cn1nnc(C(=O)Nc2ccc(C)cc2)c1N`: 5.2%.
For `Brc1ccc(-c2nnc(-c3ccccc3Br)o2)cc1`, the cytotoxicity was -2.3%.
Next, `CC1Cc2nc(SCC(=O)NCc3ccco3)n(-c3ccccc3)c(=O)c2S1` (stereo unspecified): 3.1%; `Cc1ccc2c(c1)C(c1ccccc1)N(C(=O)c1ccc(Br)o1)CC(=O)N2` (stereo unspecified): -13.7%.
Next, `CC(C)CC(=O)Nc1ccccc1N1CCCC1`: -13.9%.
